For 9 compounds, growth inhibition results are on record in PubChem BioAssay (NCI).

This is part of a sample that, as a whole, favours compounds with a hit. Of some 79,000 tested, about 15% had one in any assay. Values without a mark were called inactive. Calls of active or inactive are those of the source. Cut-off read from the data, not from the text of the source: active = growth inhibition above about 70%; inactive = the rest.

Assay [1] is described as follows: NCI Yeast Anticancer Drug Screen. Data for the rad50 strain (AID 155).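 Note: 0% = growth of vehicle-only cultures of the same strain.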 Particulars: S. cerevisiae rad50 strain growth inhibition; at 50.0 µM; stronger effect = higher value. An outline of the steps:
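Genetically altered yeast (DNA repair pathway); compound treatment; growth inhibition vs vehicle ctrl.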

Assay [2] can be described thus: NCI Yeast Anticancer Drug Screen. Data for the mec2-1 strain (AID 157). Particulars: S. cerevisiae mec2-1 strain, at 50.0 µM, stronger effect = higher value. Put shortly: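 Vehicle-treated cultures served as reference for growth inhibition of compound-exposed mec2-1 yeast.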
Assay [3] can be described thus: NCI Yeast Anticancer Drug Screen. Data for the mlh1 rad18 strain (AID 175). The note with it: S. cerevisiae mlh1 rad18 strain growth inhibition; at 50.0 µM; stronger effect = higher value. Put shortly: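 Vehicle-treated cultures served as the reference for growth inhibition in a yeast strain carrying DNA damage repair alterations exposed to each compound.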
A short description of assay [4]: NCI Yeast Anticancer Drug Screen. Data for the sgs1 mgt1 strain (AID 161).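 Note: 0% = growth of cultures given vehicle only.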 The note with it: S. cerevisiae sgs1 mgt1 strain, at 50.0 µM, stronger effect = higher value. Put shortly: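 Test agents were incubated with a DNA-repair-mutant yeast strain. Growth was then read and compared against vehicle-treated controls.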
The nature of assay [5]: NCI Yeast Anticancer Drug Screen. Data for the cln2 rad14 strain (AID 165).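 Note: 0% = growth equal to vehicle treated cultures.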 The note with it: S. cerevisiae cln2 rad14 strain, at 50.0 µM, stronger effect = higher value. An outline of the steps:
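Each compound was tested on cln2 rad14 yeast. Inhibition of growth was calculated against vehicle-exposed controls.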

A short description of assay [6]: NCI Yeast Anticancer Drug Screen. Data for the bub3 strain (AID 167). Particulars: S. cerevisiae bub3 mutant strain, at 50.0 µM, stronger effect = higher value. An outline of the steps:
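Yeast carrying a defined mutation is treated with each compound, and growth is compared with that of vehicle-exposed cells to give inhibition.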

As to `CC(C)CC(Br)C(=O)NC(CC(C)C)C(=O)O` (centres undefined), the growth inhibition was -26.2% in assay [1], -27.9% in assay [2] and -23.2% in assay [3].

Regarding `COC(=O)C(C(=O)C(=O)NC1Nc2ccc(C)cc2S1)c1nc2ccc(Cl)cc2[nH]c1=O` (centres undefined), the growth inhibition in assay [1] is 18.2%; in assay [4], 11.5%; in assay [5], 21.1%; in assay [6] it was 13.2%; in assay [3], 28.9%.

For the compound `CC(=Nc1ccncc1)C(C)=Nc1ccncc1`, the growth inhibition in assay [1] is 89.7% (active); in assay [4], 89.8% (active); in assay [5] it was 88.8% (active); in assay [6], 89.8% (active); in assay [3], 88.7% (active).

In the case of `Nc1ccccc1SC1CC(=O)N(c2cccc3ccccc23)C1=O` (centres undefined), the growth inhibition in assay [1] is -19.6%; in assay [2], -7.6%; in assay [3], -12.8%.

As to `CCCCCCCCOC(=O)C12Oc3ccc(-c4ccc5c(c4O)C(O)=C4C(=O)CC(C)C(O)C4(C(=O)OCCCCCCCC)O5)c(O)c3C(O)=C1C(=O)CC(C)C2O` (centres undefined), the growth inhibition in assay [1] was 16.4%; in assay [4], 11.4%; in assay [5], 7.6%; in assay [6], 33.6%; in assay [3], -54.6%.

Regarding `OCNC(=S)c1c(Cl)cccc1Cl`, the growth inhibition in assay [1] was -4.25%; in assay [3], -6.6%.

`O=C(O)c1ccccc1Oc1ccccc1C(=O)O`: the growth inhibition in assay [1] is -8.75%; in assay [3], -22.6%.

Consider `COc1ccc(/C=C2/NC(=S)N=C2Cl)cc1`, for which the growth inhibition in assay [2] is -21.8%; in assay [4], 4.3%; in assay [5], -0.45%; in assay [3], -29%.

With `O=C(CCc1ccc(O)c(O)c1)c1ccc(O)c(O)c1O`, the growth inhibition is -19.9% in assay [2]; 9.1% in assay [4]; 2.6% in assay [5]; -17.1% in assay [6]; -33.9% in assay [3].
